In the library only some 1.4% were active in any assay of this set; here they are far more common.
MmCpn inh – M. maripaludis TRiC chaperonin inhibition | Potency, µM (doses to about 76.9 µM), actives largely listed as inhibitors | purified Mm-Cpn ATPase, ADP Transcreener TR-FRET | AID 504842 | 0.031% of 330,000 active; further: nearly all actives have a fitted effect of over 80% in size
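Reaction buffer contained 30 mM Tris pH 7.4, 100 mM KCl, 5 mM MgCl2 and 1 mM DTT. Mm-CPN (25 nM final) hydrolysed 10 uM ATP over 30 min at 37°C; ADP was read by HTRF.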
ASM inhibitor – inhibitors of human secretory acid sphingomyelinase | P17405 | placental ASM, HMU-PC fluorogenic substrate, 60 min | Potency, µM (top dose mostly 57.5 µM), usual class: inhibitors | 0.006% of 340,000 active
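Steps: dispense placental human ASM, pin compound, wait 10 min at room temperature, add HMU-PC0 substrate at 9 uM final, incubate 60 min at 37 °C, add stop solution raising pH to 10, read fluorescence.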
CCT modulator – changes cytosolic chaperonin activity; purified chaperonin ATPase assay, HTRF ADP detection, 30 min; 0.3% of 360,000 active; activity change, % (no concentration beside the values), hits read low; in the data active means activity change below about -30%
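Nucleotide hydrolysis assay: TRiC at 20–40 nM final (set by batch activity) with 10 uM ATP, 30 min at 37 °C, in presence of 76 uM compound. Detection by competitive ADP HTRF, 30 min ambient.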
p53 reactivator – restores transcriptional activity of mutant p53. Potency, µM (series often up to 92.2 µM), most hits filed as activators. 0.063% of 320,000 active. H1299 p53-A138V BP100-luciferase reporter, luminescence, 24 h; further: nearly all actives have a fitted effect of over 45% in size
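p53-null H1299 cells stably carrying temperature-sensitive p53-A138V and a BP100-luciferase reporter were pinned with compounds (4-point, 1:5 series) and held 24 hrs at 37 deg C. Luminescence was read 10 min after detection reagent.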
12-LOX inh – ALOX12 (human) lipoxygenase inhibition. purified 12hLO, xylenol orange hydroperoxide absorbance. P18054. AID 1671190. Potency, µM (doses to about 108 µM), most hits filed as inhibitors. 1.1% of 580,000 active
Target sequence (P18054 whole entry, looked up): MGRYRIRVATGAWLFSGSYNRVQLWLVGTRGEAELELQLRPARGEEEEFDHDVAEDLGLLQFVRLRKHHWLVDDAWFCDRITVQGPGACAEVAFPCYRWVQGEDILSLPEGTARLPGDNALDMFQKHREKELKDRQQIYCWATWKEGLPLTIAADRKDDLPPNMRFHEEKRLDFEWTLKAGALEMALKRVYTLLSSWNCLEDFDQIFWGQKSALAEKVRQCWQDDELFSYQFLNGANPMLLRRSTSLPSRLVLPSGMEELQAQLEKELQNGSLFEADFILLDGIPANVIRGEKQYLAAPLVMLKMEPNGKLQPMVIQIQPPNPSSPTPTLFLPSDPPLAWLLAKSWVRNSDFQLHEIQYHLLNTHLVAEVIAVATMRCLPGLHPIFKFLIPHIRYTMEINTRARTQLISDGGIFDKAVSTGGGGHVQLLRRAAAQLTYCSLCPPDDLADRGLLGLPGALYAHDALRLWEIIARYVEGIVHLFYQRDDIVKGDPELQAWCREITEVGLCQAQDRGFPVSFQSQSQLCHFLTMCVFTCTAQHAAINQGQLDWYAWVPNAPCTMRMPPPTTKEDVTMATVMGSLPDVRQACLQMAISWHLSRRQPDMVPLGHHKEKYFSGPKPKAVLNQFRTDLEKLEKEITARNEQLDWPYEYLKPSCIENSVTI
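Hydroperoxide product was detected by ferrous iron/xylenol orange as the 573 to 405 nm absorbance ratio. Arachidonic acid at 40 uM (final) was turned over for 30 min at room temperature by 150 nM human 12hLO, pH 7.0 Hepes buffer, after 15 min compound preincubation.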
PINK1 modulator – modulators of PINK1 expression | AID 624263 | Potency, µM (highest dose often 76.6 µM), hits mostly activators | PINK1 immunofluorescence, high-content cytometry, 24 h | 0.2% of 410,000 active; active means well fitted activation curve with a large enough effect; inconclusive means small, poorly fitted or top-dose-only effect; cell line not stated here; further: nearly all actives have a fitted effect of over 65% in size
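Fluorescence from anti-PINK1 antibody, together with nuclear and cell stains, was scanned on a laser-scanning cytometer. Before staining, stable-line cells were incubated 24 hours with compounds at 5 concentrations; primary antibody 12 h at 10 degrees C.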
A number is an active result; n = inactive; u = inconclusive; x = no result shown; ! = a repeat was not active. Unless noted, the call rests on the fitted dose curve; in most records, active means well fitted curve in the direction sought with a large enough effect; inconclusive means small, poorly fitted or top-dose-only effect, or another doubt; inactive means no such curve, though single readings can be large; an effect the other way counts as inactive or inconclusive.

SMILES	MmCpn inh	ASM inhibitor	CCT modulator	p53 reactivator	12-LOX inh	PINK1 modulator
CN(C)/C=C/C(=O)c1ccc(F)cc1	n	n	n	n	n	n
O=C(N/N=C/c1cn(-c2cccs2)nc1-c1ccccc1)c1ccccc1O	n	n	n	u	u	28.2µM
O=C(NC1CCCc2c1[nH]c1ccccc21)c1n[nH]c2c1CCCC2 (centres undefined)	x	x	x	x	22µM	x
CN(C)c1ccc(C(=O)N2CCC3(CC2)NC(=O)N(Cc2ccc(F)cc2)C3=O)cc1	x	x	x	x	n	x
O=C(CCS(=O)(=O)c1cc2c3c(c1)CCN3C(=O)CC2)Nc1cccc(Br)c1	x	x	x	x	45µM	n
CCCOc1ccc(C(C)=O)cc1CC(C(=O)OCC)C(=O)OCC	n	n	n	n	n	n
CC[n+]1c(C)cc(C)n1-c1ccccc1	n	n	n	n	40µM	n
Clc1cccc(-c2nn3c(-c4cccc(Cl)c4)nnc3s2)c1	n	x	x	n	x	x
O=C(CSc1ncccn1)c1ccc2c(c1)OCCO2	x	x	x	x	n	x
C[C@@H](NS(=O)(=O)c1ccccc1)c1onc(-c2cccnc2)c1C(=O)O	x	x	x	x	n	x
Cc1ccc(Nc2nc(NCC3CC3)nc3ccsc23)c(C)c1	x	x	n	x	40µM	u
CC1CCC(NC(=O)c2cc3ccccc3c(Cl)n2)CC1 (centres undefined)	x	x	x	x	40µM	x
CSc1nnc(N2C(=O)C(O)=C(C(=O)c3ccco3)C2c2ccccc2)s1 (centres undefined)	n	n	n	n	u	n
O=C(CN1CCCC1)Nc1ccc(OC(F)(F)F)cc1	n	n	n	n	u	n
Cc1onc(-c2ccccc2)c1C(=O)NC(=S)NNC(=O)c1ccncc1	n	n	n	n	n	u
O=C(Nc1ccc2[nH]c(=S)sc2c1)Nc1ccccc1F	n	n	n	u	14.1µM	n
COc1ccc(NS(=O)(=O)c2cc(OC)ccc2NC(=O)c2cc(C)oc2C)cc1	n	n	n	n	35µM	n
CN(C)c1ccc(/C=C/c2ccnc3c(O)cccc23)cc1	x	x	x	x	x	n
Cc1ccc(NC(=O)C(C)OC(=O)c2ccc(NS(=O)(=O)c3ccc(F)c(F)c3)cc2)cc1 (centres undefined)	n	n	n	n	n	n
O=C(Nc1nc2ccccc2[nH]1)Nc1ccccc1F	n	n	n	11.2µM	n	n
CN1CCN(c2cc(N3CCN(C(=O)c4ccco4)CC3)c3c4c(onc24)-c2ccccc2C3=O)CC1	n	n	n	n	x	n
C[C@@H](NC(=O)Nc1ccccc1)c1onc(-c2ccc(F)cc2)c1C(=O)O	x	x	x	x	63.1µM	x
COc1cccc(/C=C(\CC(=O)O)c2nc3ccccc3s2)c1	n	n	n	n	n	n
CCOC(=O)NC1(Nc2cccc(Cl)c2)Oc2ccccc2O1	n	n	n	u	45µM	n
CN1C(=O)c2cccc3c(S(=O)(=O)N(C)C)ccc1c23	n	n	n	x	n	n
SMILES	MmCpn inh	ASM inhibitor	CCT modulator	p53 reactivator	12-LOX inh	PINK1 modulator
CCCn1nc(C(=O)Nc2nnc(Cc3ccccc3)s2)c2ccccc2c1=O	x	x	x	x	n	x
N#CCCN1CCN(c2ccc(NC(=O)c3ccc(F)cc3)c(C(=O)O)c2)CC1	x	x	x	x	n	x
O=C(NNC(=O)C12CC3CC(CC(C3)C1)C2)c1cccc(O)c1	n	n	n	n	n	n
Cc1ccc(NC(=O)c2cnn(-c3ccccc3)c2NC(=O)c2ccco2)cc1C	n	n	-39	n	x	n
CCOc1ccc(-n2c(-c3ccc(Br)cc3)c[n+]3c2CCCCC3)cc1	n	n	n	n	n	u
CCc1ccccc1OCC(=O)Nc1ccc(N2CCCC2)cc1C	n	n	n	n	x	28µM
O=S1(=O)CC(N2CCN(Cc3ccccc3F)CC2)CN1Cc1cn(Cc2ccc(C(F)(F)F)cc2)nn1 (centres undefined)	x	x	n	x	40µM	n
CC(Nc1ccc([N+](=O)[O-])cn1)c1nc2ccccc2n1C(F)F (centres undefined)	x	x	x	x	n	x
Cc1ccc(S(=O)(=O)N/N=C/c2ccc(O)c(O)c2)cc1[N+](=O)[O-]	n	n	n	n	50µM	n
N/C(=N\OC(=O)c1ccc(Cl)cc1)c1nonc1N	n	n	n	n	n	7.9µM
CC(C)(C)c1ccc(-c2cc(C[C@H]3CNCC[C@H]3CC(=O)Nc3nccs3)no2)cc1	x	x	x	x	n	x
Oc1ccc(N=Cc2ccccc2OCc2ccccc2)cc1	x	x	x	x	n	x
Cc1cccc(C)c1NC(=O)CN1CCN(C(=O)CCc2ncc(-c3ccc(F)cc3)o2)CC1	x	x	x	x	n	x
CCC(NS(=O)(=O)c1cnn(CC)c1)c1ccccc1 (centres undefined)	n	n	n	n	n	n
Cc1ccc2c(c1)C(C)(C)C1(/C=C/c3cccc(Cl)c3)NC(=O)CN21 (centres undefined)	x	x	x	x	n	x
CC[C@@]1(C(=O)OC)N[C@H](CN(C)C(=O)COC)[C@@H]2C(=O)N(C)C(=O)[C@@H]21	n	n	n	n	5µM	n
C[C@@H](NC(=O)c1cccnc1)c1onc(-c2ccc(F)cc2)c1C(=O)O	x	x	x	x	17.8µM	x
CCC(=O)c1ccc(OCC(=O)Nc2cc(S(=O)(=O)N3CCCCC3)ccc2N2CCN(CC)CC2)cc1	n	n	-121	n	u	n
CSCCC(NC(=O)/C(=C/c1ccco1)NC(=O)c1ccco1)C(=O)O (centres undefined)	x	n	-38	x	n	n
CCCc1nc2c(-c3ccccc3)c(C)[nH]n2c(=O)c1Cl	x	x	x	x	n	x
Oc1ccc(/C=N/N(c2ccccc2)c2ccccc2)c(O)c1O	n	x	x	n	11µM	x
Cc1noc(-c2cccn3c(CNC(=O)c4ccc(F)c(F)c4)nnc23)n1	x	x	x	x	n	x
CCn1c2ccccc2c2cc(CN3CCN(C(=O)c4ccco4)CC3)ccc21	n	n	n	n	0.56µM	n
Cc1ccc(NS(=O)(=O)c2ccc3c(c2)oc(=O)n3C)cc1	n	n	n	n	n	n
COc1ccc(NS(=O)(=O)c2cc(OC)ccc2OC)cc1	x	n	n	x	n	n
SMILES	MmCpn inh	ASM inhibitor	CCT modulator	p53 reactivator	12-LOX inh	PINK1 modulator
COc1ccc(C(=O)N2CCC3(CC2)NC(=O)N(c2cccc(F)c2)N3)c(OC)c1	x	x	x	x	1.26µM	x
CN1/C(=C\C(=O)COC(=O)c2ccc(O)c(O)c2)C(C)(C)c2ccccc21	n	n	n	n	10µM	u
O=C(Nc1ccccc1)c1cccc(OCc2ccccc2)c1	x	x	x	x	n	x
COC(=O)C(Cl)(C(=O)OC)C(OC)(C(=O)OC)C(=O)OC	x	x	x	x	n	x
O=C(Nc1cccc2ncccc12)c1ccc2ccccc2c1	x	x	x	x	11.2µM	x
Cc1cc(C2CCCCC2)n(O)c(=O)c1	n	n	n	u	40µM!	n
Cc1ccc(C(=O)C2CC2)cc1	x	x	x	x	n	x
COc1ccc(CNc2cccc3[nH]c(C(F)(F)F)nc23)cc1OC	n	n	n	n	u	25µM
